According to PubChem BioAssay AID743343 (Broad Institute, 2014):
Entries with a potency or affinity are not part of this list.

tested on: Drosophila melanogaster bursicon receptor LGR2 (rickets); assay: LGR2 antagonists, dose response, cell-based, HEK293, CRE-luciferase reporter, cherry pick, set 2 (AID 743343); conditions: bursicon-induced cAMP antagonist; series mostly up to 35 µM; activity change, negative = inhibition: at the top concentration; call rule not given here

Activity change, negative = inhibition, inactive:
c1ccc(COc2cccc(-c3cc4nc(NCCCn5ccnc5)ccn4n3)c2)cc1 -31.2%
COc1cccc(C#Cc2ccc([C@@H]3[C@@H](CO)N(C(=O)C4CCC4)[C@H]3C#N)cc2)c1 -11.3%
CC1CN(C(=O)c2cccc(S(=O)(=O)Nc3cc(Cl)ccc3Cl)c2)CC(C)O1 (stereo not drawn) 23%
COc1ccc(-c2noc(CCC(=O)N3CCN(c4ccc(Cl)cc4)CC3)n2)cc1 33.7%
CNCc1ccccc1Sc1ccc(O)c(O)c1 -5.29%
C=CCn1c(SCC(=O)Nc2ncc(Cc3ccc(C)c(Cl)c3)s2)nnc1-c1ccncc1 47.3%
C[C@H]1CN([C@@H](C)CO)C(=O)c2cc(NC(=O)Nc3ccccc3)ccc2O[C@H]1CN(C)Cc1ccc(-c2ccccc2)cc1 -25%
CO[C@@H]1CN(C)C(=O)c2ccc(NC(=O)C3CC3)cc2OC[C@@H](C)NC[C@@H]1C -7.47%
CCN(C(=O)COC(=O)C12CC3CC(CC(O)(C3)C1)C2)c1c(N)n(Cc2ccccc2)c(=O)[nH]c1=O 16.3%
O=C(NCc1ccc(F)cc1)c1cc(C2CCCCN2S(=O)(=O)c2cccs2)on1 (stereo not drawn) 3.39%
Cc1ccc(S(=O)(=O)N2CCCc3nc(-c4ccc(F)cc4)ccc32)cc1 17.7%
C[C@@H]1CN([C@H](C)CO)C(=O)Cc2cc(NC(=O)CCC(F)(F)F)ccc2O[C@@H]1CN(C)CC1CCCCC1 0.312%
O=C(CSc1ncnc2[nH]ncc12)Nc1nc(-c2ccc(F)c(F)c2)cs1 -2.35%
O=C(Cn1ncc(Cl)c(Cl)c1=O)N1CCOCC1 7.73%
Cc1ccc(NC(=O)c2ncn(CC(=O)N3CCN(c4ccccn4)CC3)n2)cc1C 9.09%
O=C(NCCOc1ccccc1)[C@@H]1CCCN1C(=O)c1cccs1 -14% [at 16 µM]
COc1ccc2[nH]c3c(c2c1)CCN1C(=O)N([C@@H](C)C(=O)NCc2ccc(C)cc2)C(=O)[C@]31C 15.9%
COCC(=O)N[C@@H]1CC[C@@H](CC(=O)NCc2ccccc2OC)O[C@@H]1CO -6.96%
Cc1ccnc(N2C(=O)c3ccccc3C2Nc2ccc3c(c2)OCCO3)c1 (stereo not drawn) -7.03%
Cc1ccc(NC(=O)c2ncn(CC(=O)NCc3ccc4[nH]ccc4c3)n2)cc1C 33.6% [at 16 µM]
COc1cc(CNCCO)cc(Cl)c1OCc1ccc(Cl)cc1Cl 1.33%
CC1(c2ccccc2Cl)NC(=O)N(CC(=O)N2CCc3ccccc32)C1=O (stereo not drawn) 27.4%
COc1ccc2c3c([nH]c2c1)[C@H](CO)N(C(C)=O)CC31CCN(C(=O)CN2CCOCC2)CC1 -30.6%
C[C@@H]1CN([C@H](C)CO)C(=O)c2cc(C#CCN(C)C)cnc2O[C@@H]1CN(C)C(=O)CN1CCOCC1 -6.03%
CC(C)N(C(=O)Nc1ccc2nsnc2c1)C(C)C 3.17%
Cc1ccc(S(=O)(=O)N2[C@@H](CO)CO[C@H]2CC(=O)OCc2ccccc2)cc1 -1.23%
C[C@@H]1CN([C@H](C)CO)C(=O)c2c(c3ccccc3n2C)-c2ccccc2CO[C@H]1CN(C)S(=O)(=O)c1cn(C)cn1 -10.5%
Cc1ccc(-n2cc(CN(C)Cc3nccn3C)c(-c3cccc(C)c3)n2)cc1 -21.1%
COc1ccc(S(=O)(=O)N2CCN(C(=O)c3ccc(C)o3)CC2)cc1 34.5%
COc1ccc(S(=O)(=O)N2CCOCC2)cc1NC(=O)COc1ccc(C)cc1 92.6% [at 16 µM]
O=C(Nc1ccc(N2CCOCC2)c(S(=O)(=O)Nc2ccccc2Cl)c1)c1ccc(F)cc1 -14.4%
CN(c1ccccc1)S(=O)(=O)c1cccc(NC(=O)c2cc(=O)c3ccccc3o2)c1 -24.6%
Cc1ccc2nc(NC(=O)CCCC(=O)O)sc2c1 -25.2%
Cn1nnnc1Sc1ncnc2scc(-c3ccccc3C(F)(F)F)c12 -21.3%
C[C@@H]1CN([C@H](C)CO)C(=O)CCCn2nncc2CO[C@H]1CN(C)C(=O)Nc1cccc2ccccc12 -37.9%
O=C(c1ccc(CSc2nc3ccncc3[nH]2)cc1)N1CCN(c2cccc(Cl)c2)CC1 13.9%
CCOc1cccc2sc(Nc3nc4ccc(NC(C)=O)cc4s3)nc12 12.2%
O=C(O)CSc1cc(NS(=O)(=O)c2cccc([N+](=O)[O-])c2)c2ccccc2c1O -26.4%
